From PubChem BioAssay (NCATS) come the findings set out here.

Records with an inconclusive call do not appear. Activity calls are given as the source filed them. Calls come from the whole dose curve; as a rule, active = well fitted curve in the direction sought with a large enough effect; inconclusive = small, poorly fitted or top-dose-only effect, or another doubt; inactive = no such curve, though single readings can be large; an effect the other way counts as inactive or inconclusive.

The nature of assay [1]: Primary qHTS for inhibitors of nuclear receptor binding SET domain protein 2 (NSD2) in an isogenic RCH-ACV NSD2 p.E1099K mutant (9B) (AID 1645876). For orientation: In qHTS, concentration-response curves come from the screen itself.
Assay [2] in a line: Primary qHTS for inhibitors of nuclear receptor binding SET domain protein 2 (NSD2) in an RCH-ACV wild type WT cells (2C) (AID 1645877).
Note: nearly all actives have a fitted effect of over 70% in size.

Take `O=C(O[C@H]1[C@@H]2C=CO[C@@H](O[C@@H]3O[C@H](CO)[C@@H](O)[C@H](O)[C@H]3O)[C@@H]2[C@@]2(CO)O[C@@H]12)c1ccc(O)cc1`: the Potency result in assay [1] and in assay [2] was “inactive” each time.

On to `CC(C)CC(=O)OC[C@H]1O[C@@](COC(=O)CC(C)C)(O[C@H]2O[C@H](CO)[C@@H](O)[C@H](O)[C@H]2O)[C@@H](OC(=O)CC(C)C)[C@@H]1OC(=O)CC(C)C`, for which the Potency entry in assay [1] and in assay [2] was “inactive” each time.

Turning to `CO[C@@]12CC3[C@@H]([C@@H](O)[C@@H](OC(C)=O)C4[C@](C)(COC(C)=O)CCC[C@]34C)[C@@H](C)C1=CC(=O)O2` (stereo partly specified), the Potency entry in assay [1] and in assay [2] was “inactive” throughout.

Regarding `OCCc1ccc(O[C@@H]2O[C@H](CO)[C@@H](O)[C@H](O)[C@H]2O)c(O)c1`, the Potency entry in assay [1] and in assay [2] was “inactive” in each case.

Turning to `COC1=Cc2c(nc3n(c2=O)C(C)C(=O)NC3(O)C(C)C)OC=C1` (stereo unspecified), the Potency entry in assay [1] and in assay [2] was “inactive” throughout.

With `CC1(CO)CC[C@]2(C(=O)O[C@@H]3O[C@H](CO)[C@@H](O)[C@H](O)[C@H]3O)CC[C@]3(C)C(=CCC4[C@@]5(C)CC[C@H](O[C@@H]6O[C@H](C(=O)O)[C@@H](O)[C@H](O)[C@H]6O)C(C)(C)C5CC[C@]43C)C2C1` (stereo partly specified), the outcome in assay [1] and in assay [2] was “inactive [at 9.23 µM]” in each case.

`O=C(NN1CCCCC1)c1nn(-c2ccc(Cl)cc2Cl)c(-c2ccc(C#Cc3ccc(C(F)(F)F)cc3)s2)c1CNS(=O)(=O)N1CCCC1`: the Potency result in assay [1] and in assay [2] was “inactive” throughout.

Turning to `CCC(CCO[C@@H]1O[C@H](CO[C@H]2OC[C@](O)(CO)[C@H]2O)[C@@H](O)[C@H](O)[C@H]1O)C(C)(C)O` (stereo partly specified), the Potency entry in assay [1] and in assay [2] was “inactive” in each case.
